# The supplement of paper PMC6555819
# How the values were obtained:
# Experiment in all cases: PBM binding z-score (relative to random genomic background probes); higher = stronger binding; sequences stand for … in GC…GCGATTGACAGCGTAGAATGAAGG
# [1] = tested on: FXR:RXRa (NR concentration 270 nM, RXRa partner concentration 90 nM)
# Outline: (§1)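 Regression normalization was applied to scanned fluorescence from custom Agilent 4×180K protein-binding microarrays. Before scanning, arrays were incubated 1 h with ligand-free nuclear receptor dimers, and binding was detected with antibodies against each partner (one per run). Binding z-scores use the random background probes as reference.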
# [2] = tested on: LXRa:RXRa (NR concentration 270 nM, RXRa partner concentration 90 nM)
# Outline: as §1
# [3] = tested on: LXRa homodimer (NR concentration 270 nM)
# Outline: as §1
# [4] = tested on: LXRb:RXRa (NR concentration 270 nM, RXRa partner concentration 90 nM)
# Outline: as §1
# [5] = tested on: LXRb homodimer (NR concentration 270 nM)
# Outline: as §1
# [6] = tested on: PPARa:RXRa (NR concentration 270 nM, RXRa partner concentration 90 nM)
# Outline: as §1
# [7] = tested on: PPARg:RXRa (NR concentration 180 nM, RXRa partner concentration 90 nM)
# Outline: as §1
# [8] = tested on: PPARg:RXRa 270nM:90nM, anti-RXR (NR concentration 270 nM, RXRa partner concentration 90 nM)
# Outline: as §1
# [9] = tested on: PPARg:RXRa 30nM:10nM, anti-RXR (NR concentration 30 nM, RXRa partner concentration 10 nM)
# Outline: as §1
# [10] = tested on: PPARg:RXRa 90nM:30nM, anti-RXR (NR concentration 90 nM, RXRa partner concentration 30 nM)
# Outline: as §1
# [11] = tested on: PPARg:RXRa DBDmut IVT, anti-RXR (DBD mutation: RXRa K156A/R161A, NR concentration 270 nM, RXRa partner concentration 90 nM)
# Outline: as §1
# [12] = tested on: PPARg:RXRa IVT, anti-PPARg (NR concentration 270 nM, RXRa partner concentration 90 nM)
# Outline: as §1
# [13] = tested on: PPARg DBDmut:RXRa IVT, anti-PPARg (DBD mutation: PPARg1 K132A/R137A, NR concentration 270 nM, RXRa partner concentration 90 nM)
# Outline: as §1
# [14] = tested on: PPARg DBDmut IVT, anti-PPARg (DBD mutation: PPARg1 K132A/R137A, NR concentration 270 nM)
# Outline: as §1
# [15] = tested on: PPARg homodimer (NR concentration 180 nM)
# Outline: as §1
# [16] = tested on: PXR:RXRa (NR concentration 270 nM, RXRa partner concentration 90 nM)
# Outline: as §1
# [17] = tested on: PXR homodimer (NR concentration 270 nM)
# Outline: as §1
# [18] = tested on: RARa:RXR (NR concentration 270 nM, RXRa partner concentration 90 nM)
# Outline: as §1
# [19] = tested on: RARa homodimer (NR concentration 270 nM)
# Outline: as §1
# [20] = tested on: RARb:RXRa (NR concentration 270 nM, RXRa partner concentration 90 nM)
# Outline: as §1
Sequence,PBM binding z-score [1],PBM binding z-score [2],PBM binding z-score [3],PBM binding z-score [4],PBM binding z-score [5],PBM binding z-score [6],PBM binding z-score [7],PBM binding z-score [8],PBM binding z-score [9],PBM binding z-score [10],PBM binding z-score [11],PBM binding z-score [12],PBM binding z-score [13],PBM binding z-score [14],PBM binding z-score [15],PBM binding z-score [16],PBM binding z-score [17],PBM binding z-score [18],PBM binding z-score [19],PBM binding z-score [20]
CCCACTGGGGCAGAAAGGTTACCATACCATCCGG,0.135,0.483,-0.148,0.675,-0.892,2.12,2.04,2.59,0.549,2.22,2.2,3.8,-0.946,-0.994,1.02,0.703,-0.212,1.59,-0.0999,1.86
CGTCCAAGGTCATTGCTAGGTCAGTGAAAGCATT,6.96,5.75,3.09,4.57,1.37,5.32,3.8,5.08,1.55,3.62,3.23,4.03,-0.074,-0.854,4.11,5.16,2.4,5.71,0.612,5.04
CCGACTGGGGCAAAGGTTAACATACTCAGTACGA,2.41,2.19,0.28,2.96,-0.551,6.17,11.3,9.21,9.81,10.1,4.64,6.54,0.226,-0.237,1.61,3.12,-0.0875,4.64,0.346,2.77
GCAGACAGGAGAAACGCAGGTAACTCAGGGTGGC,-0.504,-0.393,-0.471,-0.777,-1.34,-0.523,0.376,-0.659,-0.781,-0.611,-0.542,-0.859,-0.9,-0.99,-0.201,-0.694,-0.412,-0.368,-1.26,-0.624
ACAGACAGGTGATGAAGGTAAGTCAGGCTATCAT,-0.11,-0.19,-0.349,-0.143,-0.155,0.0808,0.554,-0.245,-0.266,-0.536,0.134,0.289,0.49,-0.485,-0.00799,-0.348,-0.234,-0.203,0.26,0.27
ATATGTAGGTTAGCTGGGGACATTCAGACTAGGC,1.86,1.8,0.679,1.14,0.544,2.64,3.46,2.89,1.12,2.16,6.96,6.07,2.18,1.88,1.9,2.92,0.356,1.71,1.2,1.22
CATACAGGGTCAGCTAGGCCAGAGGAGGGACGGC,4.49,3.1,-0.068,2.08,0.388,4.31,3.63,2.81,0.595,1.67,0.736,2.07,1.18,1.1,1.66,2.15,-0.08,3.04,0.169,4.16
CCGCGGAGGACAACAGGAGGTCAGAGCTGCCAGA,1.23,2.08,1.98,1.49,-0.659,2.17,0.34,0.0732,-0.523,-0.778,0.131,0.105,-1.44,-1.52,2.29,2.44,0.34,2.5,0.536,3.04
ACTATTAGTTGACTTAGGGGAACCGATACGACGC,0.255,0.123,0.277,0.421,1.27,0.0304,0.951,0.244,0.351,0.326,1.27,0.41,1.51,1.41,0.783,0.271,0.621,0.648,1.36,0.217
AGAACGAGGGCACGCTGAGTTGATCGCAGAGTAG,0.98,0.604,-0.623,0.0852,-0.872,2.16,1.93,1.66,0.193,0.789,4.59,4.13,0.408,-0.362,-0.239,1.53,0.103,0.735,-1.04,2.57
TCATATAGGTTAATGCTAGGTGAAAGTCCGATCT,1.19,2.25,0.441,1.28,0.557,2.55,2.14,3.06,3.79,3.26,4.99,4.12,1.41,0.726,1.47,1.13,0.465,1.52,1.51,1.43
CGAACTAGGTCATTGACAGGACAGTGACTAGTAA,4.31,2.96,0.385,1.79,0.0478,4.71,7.47,6.11,3.43,5.59,8.03,8.27,2.04,1.38,0.886,1.81,0.0529,2.44,0.0227,3.58
TCGAGTAGGTTAGGGGCAATCAGAATGGCGTCGA,0.369,0.37,-0.18,0.715,-0.231,1.41,1.53,2.73,1.47,2.42,2.08,1.37,-0.745,-0.163,1.06,0.437,0.0887,0.347,-0.176,1.19
CAAACTAGGTCAAGGTGAAAGTCGGTTTGTGCCA,3.92,2.88,0.394,1.93,0.139,5.18,8.7,7.35,6.13,7.28,8.58,8.62,2.55,1.53,1.47,1.65,0.138,2.19,0.4,4.2
